Data on seven compounds can be found in the supplement of paper PMC13380429.

The experiment deals with Vero E6 infected with SARS-CoV-2. Briefly: inhibition of SARS-CoV-2 cytopathic effect; higher = more antiviral protection, active = above 15. Conditions: 48 h. For orientation: Cytopathic effects are the visible damage that an infection or toxin causes in cultured cells.

Values without a mark were called inactive.

For the compound `C=C[C@@]1(C)CC(=O)[C@]2(O)[C@@]3(C)[C@@H](O)CCC(C)(C)[C@@H]3[C@H](OC(=O)CCN(C)C)[C@H](OC(C)=O)[C@@]2(C)O1` [colforsin-daproate], the “inhibition of SARS-CoV-2 cytopathic effect” value (“inhibition” below) is 0.4% (1 nM); -2.13% (8.33 nM); -3.35% (100 nM); 3.07% (833.33 nM); 29.6% (active) (10000 nM).

In the case of `NCCCC(O)(P(=O)(O)O)P(=O)(O)O` [alendronate], the “inhibition” value by setting is: (1 nM) -2.08%; (8.33 nM) -1.44%; (100 nM) 0.15%; (833.33 nM) -0.56%; (10000 nM) -0.44%.

As for `Cc1ncc(C[n+]2csc(CCOP(=O)(O)OP(=O)(O)O)c2C)c(N)n1` [thiamine-pyrophosphate], the “inhibition” value is 2.5% (1 nM); 1.37% (8.33 nM); -0.57% (100 nM); 2.37% (833.33 nM); 0.01% (10000 nM).

`COc1cc2nc(N3CCN(C(=O)COc4c(OC)cccc4C(C)C)CC3)nc(N)c2cc1OC`: the “inhibition” value by setting is: (1 nM) 0.49%; (8.33 nM) 0.12%; (100 nM) 3.19%; (833.33 nM) 3.59%; (10000 nM) 1.29%.

Turning to `CC(CN(C)C)CN1c2ccccc2CCc2ccccc21` (stereo not given) [trimipramine], the “inhibition” value is -3.96% (1 nM); -0.87% (8.33 nM); -0.5% (100 nM); -2.02% (833.33 nM); -3.88% (10000 nM).

As to `C[C@H](NC(=O)CNC(=O)c1cccc(Cl)c1)c1ccccc1`, the “inhibition” value is -3.1% (1 nM); 0.31% (8.33 nM); -4.2% (100 nM); -1.91% (833.33 nM); 0.27% (10000 nM).

For `Cc1nn(C)c2c1C(c1cccc(Cl)c1)=NCCN2` [zometapine], the “inhibition” value (1 nM) was -1.8%; the “inhibition” value (8.33 nM) was -1.16%; the “inhibition” value (100 nM) is 1.14%; the “inhibition” value (833.33 nM) was -0.92%; the “inhibition” value (10000 nM) was -4.7%.
